An excerpt weighted towards active compounds, which were near 21% of everything screened.
Pf growth 96h – P. falciparum growth inhibition at 96 hour, primary screen for plastid delayed-death inhibitors; P. falciparum luciferase reporter growth, 96 h; Potency, µM (top dose mostly 28.7 µM), usual class: inhibitors; AID 504834; 320,000 compounds, 6.9% hits; active = well fitted inhibition curve with a large enough effect; inconclusive = small, poorly fitted or top-dose-only effect, or another doubt; inactive = no such curve, though single readings can be large or run the other way
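Luminescence readout: decreased luciferase signal marks inhibited growth of reporter-expressing P. falciparum in infected red cells (2% hematocrit, 0.05% parasitemia final), exposed to compound two generations (96 h, 37 C, 5% CO2).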
Shiga toxin inh – blocks Shiga toxin action in Vero cells; Vero cells, Shiga toxin protein synthesis inhibition reporter; inhibition, % at 38.7 µM; 290,000 compounds, 9.2% hits; in the data active = inhibition mostly above about 28%, no sharp cut-off; inactive = mostly below about 43%
SARS PLpro yeast – blocks SARS-CoV papain-like protease in a yeast assay; S. cerevisiae expressing SARS-CoV PLpro, growth rescue; Potency, µM (titrated, usually from 32.9 µM), actives largely listed as activators; 330,000 compounds, 0.19% hits; also: nearly all actives have a fitted effect of over 55% in size
Pf growth 48h – inhibits P. falciparum growth in the first generation, 48 h; 310,000 compounds, 5.9% hits; P. falciparum luciferase growth in erythrocytes, 48 h; Potency, µM (doses to about 28.7 µM), hits mostly inhibitors; active = well fitted inhibition curve with a large enough effect; inconclusive = small, poorly fitted or top-dose-only effect, or another doubt; inactive = no such curve, though single readings can be large or run the other way
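Parasite viability was followed by luminescence of a genomically integrated firefly luciferase. Cultures held 0.1% parasitemia at 2% hematocrit (final), incubated under 5% CO2 at 37 C.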
NS1 function inh – influenza NS1 inhibition | 270,000 compounds, 0.4% hits | Potency, µM (top dose mostly 46.1 µM); also: actives are rising curves; nearly all actives have a fitted effect of over 50% in size
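S. cerevisiae expressing influenza A NS1, grown in glucose, washed, then diluted 1:100 into pH 6.0 -URA galactose medium with 23 nl compound. Growth recovery read as OD600; NS1-free strain serves as control.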
CHX counter – counter-screen for Shiga toxin inhibitors: cycloheximide protein synthesis inhibition; max response, %; cell reporter, cycloheximide protein synthesis inhibition counterscreen; 300,000 compounds, 12% hits; in the data active = max response mostly above about 13%, no sharp cut-off; inactive = mostly below about 14%; also: read at 38.3 µM for the half of the compounds with a filed dose
Of the large screens only hits and unclear results are named; the others gave an inactive call. Unless noted, calls follow the shape of the full dose curve.

O=C(N/N=C/c1ccccn1)c1cc(-c2ccc(Br)cc2)nc2ccccc12	Pf growth 48h inconclusive
COc1cc(OC)c2c(c1)OC(=O)CC2c1ccccc1OC (stereo not drawn)	none (no result: Pf growth 96h, SARS PLpro yeast, Pf growth 48h, NS1 function inh)
S=C(NCc1ccc2c(c1)OCO2)Nc1ccc(-c2nc3ccccc3[nH]2)cc1	Pf growth 96h 5.22µM, Shiga toxin inh 61.5, Pf growth 48h 11.7µM, CHX counter 32.2
CC(C)C1=NN(C(=O)c2ccccc2)C(O)(C(C)(C)C)C1 (stereo not drawn)	CHX counter 29.0
CC(C)(C)NC(=O)C(=O)N/N=C/c1ccc(Br)cc1	none
Clc1ccccc1Sc1cnc2ccccc2n1	Pf growth 96h inconclusive, CHX counter 22 (no result: Pf growth 48h)
CCOC(=O)C1CCCN(C2=NC(=O)/C(=C/c3ccc(OC)cc3)S2)C1 (stereo not drawn)	Pf growth 96h inconclusive, Pf growth 48h 10.4µM
CC1CC(C)CN(C(=O)CSC2=Nc3ccccc3C3=NC(Cc4c[nH]c5ccccc45)C(=O)N23)C1 (stereo not drawn)	Pf growth 96h 5.2µM (no result: Pf growth 48h)
Brc1ccc(-c2cn3ccccc3n2)cc1	Shiga toxin inh 52, CHX counter 35
COc1ccccc1NS(=O)(=O)c1cc(NC(=O)/C=C/c2cccs2)ccc1N1CCOCC1	Pf growth 96h inconclusive, Pf growth 48h 12µM, NS1 function inh 14µM
Cc1cc(C)cc(NC(=O)c2cccnc2)c1	none
CCCOC(=O)C1=C(C)NC2=C(C(=O)CC(C)(C)C2)C1c1cccnc1 (stereo not drawn)	Pf growth 96h 10µM, Pf growth 48h inconclusive
O=C(Nn1cnc2ccccc2c1=O)c1ccc(Cl)c([N+](=O)[O-])c1	Pf growth 96h inconclusive
CC1Cc2ccccc2N1Cc1cc(=O)c(OCC(=O)NCCc2ccccc2)co1 (stereo not drawn)	Pf growth 96h inconclusive, Pf growth 48h 13.1µM (no result: Shiga toxin inh, NS1 function inh, CHX counter)
O=C(Nc1ccc(OC(F)F)c(Cl)c1)Nc1ccc2c(c1)OCO2	Pf growth 48h inconclusive (no result: Pf growth 96h)
COc1nc(-c2ccccc2)ncc1S(=O)(=O)c1ccccc1	Pf growth 96h inconclusive, Pf growth 48h inconclusive
COC(=O)c1ccccc1S(=O)(=O)N1CCC(NC(=O)c2ccccc2)CC1	Pf growth 48h inconclusive
CC(=O)Nc1ccc(OC/C=C(\C)Cl)cc1	CHX counter 17
CCCCNC(=S)Nc1ccc(F)cc1	none
CN1CCN(C(=O)c2ccc(COc3cc(Cl)ccc3Cl)o2)CC1	none
Cc1ccnc(NCc2cc(C)ccc2O)c1	Pf growth 48h inconclusive, CHX counter 19 (no result: Shiga toxin inh)
Cc1ccc(C)c(-c2cc(C(=O)Nc3nccs3)c3ccccc3n2)c1	Pf growth 96h 1.9µM, Pf growth 48h inconclusive
COC(=O)c1cn(NC(=O)C2CCC(C(C)(C)C)CC2)c(=O)c2ccccc12 (stereo not drawn)	Pf growth 96h 4.1µM
C[C@H]1CCC(=O)N(CCSc2ccc(Br)cc2)CC1	none (no result: Shiga toxin inh, NS1 function inh, CHX counter)
CC(C)(C)OC(=O)NCCCC[C@H](NC(=O)c1[nH]cnc1C(=O)Nc1ccccc1)C(=O)OC(C)(C)C	Pf growth 96h 5.2µM, Pf growth 48h 4.7µM
COC(=O)c1cccnc1NC(=S)NNC(=O)c1ccncc1	none (no result: Pf growth 48h)
CC(=O)Nc1ccccc1C(=O)OCC(=O)c1ccc2c(c1)OCCO2	Shiga toxin inh 98, CHX counter 32
CCCC(=O)Nc1ccc(-c2nc3cc(C)c(C)cc3o2)cc1	Pf growth 96h inconclusive, Shiga toxin inh 119, CHX counter 35
CC1(C)CC(=O)C(CS(=O)(=O)c2ccccc2)=C(Cl)C1	SARS PLpro yeast inconclusive
COc1ccccc1N(Cc1ccccc1)S(=O)(=O)c1cccc(C(=O)Nc2cccc(C)n2)c1	Pf growth 96h inconclusive, Pf growth 48h 9.3µM
COc1cc(OC)cc(C(=O)Nc2nnc(NC(=S)Nc3ccccc3)s2)c1	none
CC(=O)c1cnc2cc(-c3ccc(C)cc3)nn2c1C	Shiga toxin inh 13.4, CHX counter 25.8
O=C(COC(=O)c1ccccc1Nc1ccccc1)NCc1ccco1	Pf growth 96h inconclusive, CHX counter 16 (no result: Pf growth 48h)
Cc1ccc(/C=C2\SC(=S)N(CCC(=O)NCCCN3CCOCC3)C2=O)cc1	Pf growth 96h inconclusive
COc1ccccc1Nc1nc2ccccc2n1C	Shiga toxin inh 66, CHX counter 30
CC(=O)c1ccc(N2CCN(C(=O)Cn3cnc(S(=O)(=O)N4CCCCC4)c3)CC2)cc1	Pf growth 96h inconclusive
Cc1cccc(NC(=O)COC(=O)CCc2c[nH]c3ccccc23)c1C	Pf growth 96h inconclusive, Pf growth 48h 13.1µM (no result: Shiga toxin inh, NS1 function inh, CHX counter)
Cc1ccc(-n2c(C)cc(C(=O)Cn3nc(C(=O)O)c4ccccc4c3=O)c2C)cc1	Pf growth 96h inconclusive, Shiga toxin inh 41.8, CHX counter 19.0
Cc1cc(=O)n2[nH]c(N)c(N=Nc3ccccc3)c2n1	none
CC(C)(C)c1ccc(C(=O)NNc2ncccc2-n2cccc2)cc1	Pf growth 96h inconclusive, Pf growth 48h inconclusive
CCC(C)(C)NC(=O)C(c1cccc(OC)c1OC)N(C(=O)CCC(=O)Nc1cc(C)on1)C(C)C (stereo not drawn)	Pf growth 96h inconclusive
CC1CCN(c2oc(-c3ccco3)nc2S(=O)(=O)c2ccccc2)CC1	Pf growth 96h 4.7µM
C=CCn1c(=S)[nH]c2scc(-c3ccc(C)o3)c2c1=O	none (no result: NS1 function inh)
CC(C(=O)NCC1CCCCC1)N(C)CC(=O)Nc1ccc(N2CCOCC2)cc1 (stereo not drawn)	none (no result: NS1 function inh)
Cc1cccc(Nc2c([N+](=O)[O-])c(=O)n(C)c3ccccc23)c1	Pf growth 96h 10µM, Pf growth 48h 15µM
COc1ccc(N=C2C(=Nc3ccc(OC)cc3)N(c3ccc(OC)cc3)C(=S)N2C)cc1	Pf growth 48h 5.2µM (no result: Pf growth 96h)
COc1cccc(C(=O)NNS(=O)(=O)c2ccc(C)cc2)c1	Pf growth 96h inconclusive, Pf growth 48h inconclusive
COC(=O)c1cc2c(s1)c1cnn(Cc3ccccc3F)c(=O)c1n2C	Pf growth 96h inconclusive (no result: Shiga toxin inh, NS1 function inh, CHX counter)
CCN1CCCC1CNC(=O)c1cc2c(-c3cccc(OC)c3)nn(C)c2s1 (stereo not drawn)	Pf growth 96h 5.9µM, Pf growth 48h inconclusive
CCOC(=O)C1=c2s/c(=C\c3ccncc3)c(=O)n2C(N)=C(C(=O)OC)C1c1ccncc1 (stereo not drawn)	none (no result: NS1 function inh)
COc1ccc(NC(=O)c2cc(-c3ccccc3)nc3c2cnn3C(C)C)c(OC)c1	Pf growth 96h inconclusive, Pf growth 48h 12µM (no result: Shiga toxin inh, NS1 function inh, CHX counter)
COc1ccc(NC(=O)c2cc(-c3ccc(OC)c(OC)c3)nc3ccccc23)c(OC)c1	Pf growth 96h 10µM, Pf growth 48h inconclusive
Cc1ccc(C(=O)Cn2nc(C(=O)O)c3ccccc3c2=O)cc1C	none
FC(F)(F)c1cccc(N2CCN(CC3CC=CCC3)CC2)c1 (stereo not drawn)	Pf growth 96h inconclusive (no result: Pf growth 48h)
CCC/C(C)=N/NC(=O)c1ccccc1O	Pf growth 96h inconclusive, Shiga toxin inh 104.8, CHX counter 27.5
O=C(COC(=O)C12CC3CC(CC(Br)(C3)C1)C2)Nc1cccnc1Cl	none
CCc1ccc(NC(=O)C/C(C)=N/NC(=O)COc2ccc(C)cc2Br)cc1	none
COc1ccc(-c2cc(C(=O)Nc3ccc(C(N)=O)cc3)c3ccccc3n2)cc1OC	Pf growth 96h 3.7µM, Pf growth 48h inconclusive, CHX counter 14 (no result: NS1 function inh)
CC(=O)NC1=NN(C(C)=O)C2(S1)C(=O)N(C(C)=O)c1ccc(C)cc12 (stereo not drawn)	none (no result: NS1 function inh)
COc1ccc(CCNC(=O)C2CCCN(S(C)(=O)=O)C2)cc1 (stereo not drawn)	Pf growth 96h inconclusive
